In PubChem BioAssay AID1159580 (chemical genetic matrix, 2015):
“And” between values parts separate entries of the source, which are not always exact repeats. Equal entries are not always repeated. In all, about 5,500 compounds went through this assay and about 2,000 (36%) were called active. Another 18% or so got no clear call; they are omitted. Cut-off read from the data, not from the text of the source: active = normalized growth mostly below about 0.91 (no sharp cut-off); inconclusive = no clear call, values can overlap the other calls; inactive = mostly above about 0.92. Some of the results follow.

Assay: chemical genetic growth profiling, strain panel (AID 1159580);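 note: tested at 20 µM; growth read once vehicle control cultures reached saturation at 30 °C; 1 = growth at the plate median or of vehicle wells; lower values mean less growth of the strain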
Conditions: S. cerevisiae deletion strains, growth OD

Measured: normalized growth

CC1(C)CC[C@]2(C(=O)O)CC[C@]3(C)C(=CCC4[C@@]5(C)CC[C@H](O)[C@@](C)(CO)C5CC[C@]43C)C2C1 (stereo partly drawn)
active: locus YGL086W, strain mad1, active compounds read low 1.24 [resistant] | locus YKL085W, strain MDH1 (second series), active compounds read low 1.16 [resistant] | locus YKL085W, strain MDH1, active compounds read low 1.16 [resistant] | locus YLL041C, strain sdh2, active compounds read low 1.12 [resistant]
inactive: locus YAL021C, strain ccr4, active compounds read low 1 | locus YAL026C, strain drs2, active compounds read low 1.02 | locus YAL030W, strain snc1, active compounds read low 1.02 | locus YBL061C, strain skt5, active compounds read low 1.01 | locus YBR009C, strain hhf1, active compounds read low 1.02 | locus YBR021W, strain FUR4, active compounds read low 1.11 | locus YBR023C, strain chs3, active compounds read low 1.02 | locus YBR171W, strain sec66, active compounds read low 1.04 | locus YBR229C, strain ROT2, active compounds read low 1.02 | locus YBR231C, strain swc5, active compounds read low 1.02 | locus YBR279W, strain paf1, active compounds read low 1.02 | locus YCL011C, strain gbp2, active compounds read low 1.03 | locus YCL016C, strain dcc1, active compounds read low 1.03 | locus YCL029C, strain bik1, active compounds read low 0.977 | locus YCL061C, strain MRC1, active compounds read low 1.02 | locus YCL069W, strain vba3, active compounds read low 1.03 | locus YCR088W, strain abp1, active compounds read low 1.02 | locus YDL005C, strain med2, active compounds read low 1.04 | locus YDL035C, strain GPR1, active compounds read low 1.04 | locus YDL040C, strain nat1, active compounds read low 1.05 | locus YDL074C, strain BRE1, active compounds read low 0.981 | locus YDL101C, strain DUN1, active compounds read low 1.02 | locus YDL134C, strain PPH21, active compounds read low 1.1 | locus YDL185W, strain tfp1, active compounds read low 0.946 | locus YDL192W, strain arf1, active compounds read low 0.99 | locus YDR001C, strain nth1, active compounds read low 1.02 | locus YDR069C, strain doa4, active compounds read low 1.03 | locus YDR101C, strain arx1, active compounds read low 1.01 | locus YDR137W, strain rgp1, active compounds read low 1.04 | locus YDR159W, strain sac3, active compounds read low 1.04 | locus YDR162C, strain NBP2, active compounds read low 1.07 | locus YDR195W, strain ref2 1.08 | locus YDR297W, strain sur2, active compounds read low 1.03 | locus YDR318W, strain mcm21, active compounds read low 0.999 | locus YDR334W, strain swr1, active compounds read low 1.03 | locus YDR335W, strain msn5, active compounds read low 1.02 | locus YDR388W, active compounds read low 0.994 | locus YDR392W, strain spt3, active compounds read low 1.01 | locus YDR502C, strain sam2, active compounds read low 0.999 | locus YEL003W, strain gim4, active compounds read low 1.02 | locus YEL037C, strain rad23, active compounds read low 1.02 | locus YEL061C, strain CIN8 (second series), active compounds read low 1.02 | locus YEL061C, strain CIN8, active compounds read low 1 | locus YER015W, strain faa2, active compounds read low 1.02 | locus YER016W, strain bim1, active compounds read low 1.03 | locus YER110C, active compounds read low 0.987 | locus YER111C, strain swi4, active compounds read low 1.02 | locus YER155C, strain BEM2 (second series), active compounds read low 1.03 | locus YER155C, strain BEM2, active compounds read low 1.01 | locus YER167W, strain BCK2, active compounds read low 1.02 | locus YFR010W, strain ubp6, active compounds read low 1.02 | locus YGL078C, strain dbp3, active compounds read low 0.994 | locus YGL167C, strain pmr1, active compounds read low 1.03 | locus YGL173C, strain kem1, active compounds read low 1.03 | locus YGL227W, strain vid30, active compounds read low 1.03 | locus YGL240W, strain doc1, active compounds read low 1.01 | locus YGL248W, strain PDE1, active compounds read low 1.03 | locus YGL253W, strain hxk2, active compounds read low 1.02 | locus YGR078C, strain PAC10, active compounds read low 1.03 | locus YGR135W, strain pre9, active compounds read low 1.01 | locus YGR229C, strain SMI1, active compounds read low 1.02 | locus YGR252W, strain gcn5, active compounds read low 1.02 | locus YHR013C, strain ard1, active compounds read low 1.06 | locus YHR027C, strain rpn1, active compounds read low 1.02 | locus YHR030C, strain SLT2, active compounds read low 0.989 and 1.03 | locus YHR079C, strain IRE1 (second series), active compounds read low 0.999 | locus YHR079C, strain IRE1, active compounds read low 1.02 | locus YHR094C, strain hxt1, active compounds read low 1 | locus YHR129C, strain ARP1, active compounds read low 1 | locus YHR142W, strain chs7, active compounds read low 1.03 | locus YHR200W, strain rpn10, active compounds read low 1.01 | locus YIL066C, strain RNR3, active compounds read low 1.03 | locus YIL073C, strain SPO22, active compounds read low 1 | locus YIL125W, strain kgd1, active compounds read low 0.99 | locus YIR030C, strain dcg1, active compounds read low 1.04 | locus YJL092W, strain hpr5, active compounds read low 1.03 | locus YJL095W, strain BCK1 (second series), active compounds read low 1.02 | locus YJL095W, strain BCK1, active compounds read low 1.04 and 0.98 | locus YJL115W, strain asf1, active compounds read low 1.03 | locus YJL129C, strain trk1, active compounds read low 1.02 | locus YJL134W, strain LCB3, active compounds read low 0.995 | locus YJL154C, strain vps35, active compounds read low 1.02 | locus YJL164C, strain tpk1, active compounds read low 1.05 | locus YJL166W, strain qcr8, active compounds read low 1.02 | locus YJL168C, strain set2, active compounds read low 0.998 | locus YJL187C, strain SWE1 (second series), active compounds read low 1.02 | locus YJL187C, strain SWE1, active compounds read low 1.04 | locus YJR043C, strain POL32, active compounds read low 1.03 | locus YJR066W, strain TOR1, active compounds read low 0.977 | locus YKL160W, strain elf1, active compounds read low 1.02 | locus YKL190W, strain CNB1, active compounds read low 1.02 | locus YKR001C, strain vps1, active compounds read low 0.996 | locus YKR026C, strain gcn3, active compounds read low 1.03 | locus YKR091W, strain srl3, active compounds read low 1.03 | locus YLL001W, strain dnm1, active compounds read low 1.02 | locus YLL026W, active compounds read low 1.02 | locus YLR027C, strain aat2, active compounds read low 1.02 | locus YLR039C, strain RIC1, active compounds read low 1.04 | locus YLR058C, strain SHM2, active compounds read low 1.01 | locus YLR102C, strain apc9, active compounds read low 0.991 | locus YLR113W, strain HOG1, active compounds read low 0.929 | locus YLR221C, strain rsa3, active compounds read low 1.02 | locus YLR258W, strain gsy2, active compounds read low 1.02 | locus YLR262C, strain YPT6 (second series), active compounds read low 1.03 | locus YLR262C, strain YPT6, active compounds read low 1.09 | locus YLR268W, strain sec22, active compounds read low 1.01 | locus YLR320W, strain mms22, active compounds read low 1.03 | locus YLR330W, strain CHS5, active compounds read low 0.994 | locus YLR342W, strain FKS1 (second series), active compounds read low 1.05 | locus YLR342W, strain FKS1, active compounds read low 1.03 | locus YLR357W, strain rsc2, active compounds read low 1.01 | locus YLR370C, strain arc18, active compounds read low 1.02 | locus YLR371W, strain rom2, active compounds read low 0.958 | locus YLR384C, strain iki3, active compounds read low 1.01 | locus YLR418C, strain cdc73, active compounds read low 1.02 | locus YML016C, strain PPZ1, active compounds read low 1.01 | locus YML032C, strain rad52, active compounds read low 0.998 | locus YML120C, strain ndi1, active compounds read low 1.02 | locus YML124C, strain tub3, active compounds read low 0.996 | locus YMR058W, strain fet3, active compounds read low 1.03 | locus YMR078C, strain ctf18, active compounds read low 0.991 | locus YMR125W, strain sto1, active compounds read low 1.03 | locus YMR129W, active compounds read low 1.02 | locus YMR205C, strain PFK2, active compounds read low 1.03 | locus YMR223W, strain ubp8, active compounds read low 1 | locus YMR231W, strain pep5, active compounds read low 1.01 | locus YMR307W, strain GAS1, active compounds read low 0.931 | locus YNL067W, strain RPL9B, active compounds read low 1.04 | locus YNL071W, strain lat1, active compounds read low 1.02 | locus YNL128W, strain TEP1, active compounds read low 0.996 | locus YNL183C, strain NPR1, active compounds read low 0.878 | locus YNL209W, strain ssb2, active compounds read low 1.01 | locus YNL233W, strain BNI4, active compounds read low 1.03 | locus YNL248C, strain rpa49, active compounds read low 1.02 | locus YNL250W, strain rad50, active compounds read low 0.991 | locus YNL271C, strain bni1, active compounds read low 0.983 | locus YNL298W, strain CLA4, active compounds read low 0.992 | locus YNL307C, strain MCK1, active compounds read low 1.01 | locus YNL322C, strain KRE1 (second series), active compounds read low 1.02 | locus YNR049C, strain mso1, active compounds read low 1.02 | locus YNR052C, strain pop2, active compounds read low 0.997 | locus YOL012C, strain htz1 0.926 | locus YOL147C, strain pex11, active compounds read low 1 | locus YOR001W, strain rrp6, active compounds read low 1.01 | locus YOR061W, strain CKA2, active compounds read low 0.998 | locus YOR069W, strain VPS5, active compounds read low 1.01 | locus YOR070C, strain gyp1, active compounds read low 1 | locus YOR080W, strain dia2, active compounds read low 1.03 | locus YOR083W, strain WHI5, active compounds read low 1.02 | locus YOR106W, strain vam3, active compounds read low 1.04 | locus YOR136W, strain idh2, active compounds read low 0.999 | locus YOR144C, strain elg1, active compounds read low 1 | locus YOR184W, strain ser1, active compounds read low 1.01 | locus YOR231W, strain MKK1, active compounds read low 1.02 | locus YOR265W, strain rbl2, active compounds read low 1.01 | locus YOR270C, strain vph1, active compounds read low 1.05 | locus YOR290C, strain snf2, active compounds read low 1.03 | locus YOR316C, strain cot1, active compounds read low 0.989 | locus YPL051W, strain arl3, active compounds read low 1.01 | locus YPL078C, strain atp4, active compounds read low 1.02 | locus YPL106C, strain sse1, active compounds read low 1.04 | locus YPL240C, strain hsp82, active compounds read low 1.02 | locus YPL241C, strain CIN2, active compounds read low 0.999 | locus YPL256C, strain CLN2, active compounds read low 1.01 | locus YPR119W, strain clb2, active compounds read low 0.999 | locus YPR141C, strain kar3, active compounds read low 0.986 | locus YPR163C, strain tif3, active compounds read low 1 | locus YPR167C, strain met16, active compounds read low 0.996 | strain wtn01, active compounds read low 0.997
